Compound activity deposited in PubChem BioAssay by several laboratories.
S1P2 blocker: human S1P2 receptor antagonists, primary screen, cell-based; cell-based S1P2 antagonist assay, inhibition at 5 uM; inhibition, % at 5 µM; hit rate 0.21% among 97,000; in the data active means inhibition above about 45%;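 further: CRE beta-lactamase reporter cells expressing human S1P2 stimulated with S1P; 0% = agonist at EC80 alone and 100% = agonist plus reference antagonist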
Candida biofilm: clotrimazole potentiators killing Candida biofilms, primary screen, with clotrimazole, Alamar Blue; C. albicans biofilm + clotrimazole; inhibition, % at 6 µM; hit rate 0.14% among 85,000;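 active means inhibition above 20%; inactive means inhibition below 20%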;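 further: preformed 24 hr biofilms exposed to compound for 48 hr; 0% = biofilm without compound and 100% = blank killed by clotrimazole plus chlorhexidine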
GALR2 agonist: GALR2 receptor agonists, primary screen, cell-based; Galanin receptor type 2 (Homo sapiens), O43603; GALR2-expressing cells, agonist activation read-out; activation, % (test concentration not listed); hit rate 0.48% among 140,000; AID 803, 2007; in the data active means activation above about 5%, passing the limit was not always enough;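 further: 0% = vehicle buffer wells and 100% = reference agonist at full effect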
Smad3 FoxH1 inh: Smad3/FoxH1 peptide binding inhibitors, primary screen, biochemical, TR-FRET; Mothers against decapentaplegic homolog 3 (Homo sapiens), P84022; TR-FRET Smad3/Dy647-FoxH1 peptide binding, europium anti-His; inhibition, % at 25 µM; hit rate 0.29% among 88,000;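 active means compounds that reduce the energy-transfer binding signal between the protein and its labelled peptide by more than half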;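 further: 0% = Smad3 plus labelled peptide maximal FRET and 100% = peptide-only background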
Target sequence (P84022 whole entry, looked up): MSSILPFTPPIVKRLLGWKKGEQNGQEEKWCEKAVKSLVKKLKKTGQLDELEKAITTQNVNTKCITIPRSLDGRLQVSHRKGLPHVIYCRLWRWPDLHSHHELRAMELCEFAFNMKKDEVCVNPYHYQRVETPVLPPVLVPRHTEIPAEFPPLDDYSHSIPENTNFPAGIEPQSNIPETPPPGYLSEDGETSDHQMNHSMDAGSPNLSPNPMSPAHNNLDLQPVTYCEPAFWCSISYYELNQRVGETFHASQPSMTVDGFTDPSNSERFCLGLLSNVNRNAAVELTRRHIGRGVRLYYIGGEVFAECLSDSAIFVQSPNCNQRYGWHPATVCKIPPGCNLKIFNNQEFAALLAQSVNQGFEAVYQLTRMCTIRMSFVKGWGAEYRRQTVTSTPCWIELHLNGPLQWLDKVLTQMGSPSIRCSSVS
S1P2 agonist: S1P2 receptor agonists, primary screen, cell-based; Sphingosine 1-phosphate receptor 2 (Homo sapiens), O95136; S1P2-expressing cell line, agonist reporter read-out; activation, % at 4.5 µM; hit rate 0.46% among 97,000; AID 729, 2007; in the data active means activation above about 16%;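 further: 0% = vehicle low control and 100% = maximal reference agonist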
GALR2 antag: GALR2 antagonists in receptor-expressing cells, primary screen; inhibition, % at 4 µM; AID 828, 2007; Galanin receptor type 2 (Homo sapiens), O43603; hit rate 0.39% among 140,000; antagonist mode; in the data active means inhibition above about 27%;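 further: cells stimulated with galanin 1-16 at roughly its EC80; 0% = agonist challenge control and 100% = basal control without agonist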
* marks the source's active call; other numbers are inactive results; · = not tested or not shown; [ ] = remark or other dose. In the library only some 1.3% were active in any assay of this set; here they are far more common.

SMILES | S1P2 blocker | Candida biofilm | GALR2 agonist | Smad3 FoxH1 inh | S1P2 agonist | GALR2 antag
Cc1c(CN(C)C(=O)c2sc3cc(Cl)ccc3c2Cl)cnn1C | -21.4 | 8.7 | -0.3 | 1.1 | -1.7 | -3.0
COc1cc2c(C)nc(C)c(C#N)c2cc1OC | -37.0 | 3.3 | 0.7 | -2.3 | 20.6* | 2.1
CCN(CC)c1ccc2cc(NC(=O)CCC(=O)O)c(=O)oc2c1 | · | -7.0 | 0.2 | 7.2 | · | 50.1*
O=C(Cn1ncc(Cl)c(Cl)c1=O)c1ccc(Cl)cc1 | 43.1 | 2.5 | -1.2 | -7.9 | -6.5 | 22.3
CCOC(=O)c1cc2ccc(OC(=O)c3ccco3)cc2oc1=O | -243.0 | · | 209.0* | · | 150.3* | -77.6
O=C(O)c1ccoc1CN1CCCCC1 | 28.3 | 5.4 | -1.3 | -10.7 | -5.7 | -8.1
CCn1cc(C(=O)O)c(=O)c2cc(F)c(N3CCN(C(=O)Nc4ccccc4)CC3)cc21 | 7.3 | 10.6 | 1.5 | 1.9 | -0.2 | -1.2
COc1cc(C(=O)N/N=C2\CCS(=O)(=O)c3ccc(F)cc32)cc(OC)c1OC | · | · | -1.3 | · | · | 2.1
CCc1ccc2nc(Nc3nc(COC)cc(=O)[nH]3)nc(C)c2c1 | -19.3 | · | -1.3 | · | 19.3* | -1.5
c1cnc(SCCOc2ccc3c(c2)CCC3)nc1 | -37.1 | 46.1* | -1.4 | -6.7 | -5.6 | -19.0
CON/C=C(\C=Nc1ccc(Cl)cc1)c1ncc(C(F)(F)F)cc1Cl | 47.0* | · | -1.9 | · | -4.7 | -2.1
O=C(CCC(=O)OCCCC(F)(F)C(F)(F)F)Nc1ccc(Cl)cc1Cl | -6.5 | 0.8 | -0.6 | 9.4 | -5.0 | -1.0
COc1cc(/C=N/Nc2nc(Nc3ccccc3)nc(-n3nc(C)cc3C)n2)cc(OC)c1OC | · | · | 8.1* | · | · | 6.9
COc1ccc(CCn2c(N)c(C(=O)NCc3ccco3)c3nc4ccccc4nc32)cc1 | · | · | 1.0 | · | · | 4.5
CN(C)Cc1cc(O)c(O)c(CN(C)C)c1 | · | · | · | 53.9* | · | ·
CCN(CC)c1ccc2cc(C(N)=O)c(=O)oc2c1 | -7.4 | 3.8 | 1.2 | 3.0 | 20.5* | -5.5
COc1ccc2cc(C(c3nnnn3C3CCCCC3)N3CCCCCC3)c3nnnn3c2c1 (configuration not stated) | 10.8 | -1.5 | 13.1* | -31.4 | -3.1 | -2.3
Cn1c2ccc(Cl)cc2c2nc3ccccc3nc21 | -53.4 | 2.9 | -0.5 | 9.2 | 23.9* | 0.9
CCC(C)(C(=O)NC1CCCCC1)N(C(=O)c1cnccn1)c1c(C)n(C)n(-c2ccccc2)c1=O (configuration not stated) | -9.4 | 3.8 | -0.8 | -1.8 | -4.0 | -3.3
CCOc1ccc(Br)cc1S(=O)(=O)Nc1ccc(C(=O)Nc2ccc(C)cc2)cc1 | · | · | -1.8 | · | · | 6.4
Oc1cccc2ccc(Nc3ccccn3)nc12 | · | 10.9 | -1.6 | 28.1 | · | 30.4*
COc1cc2c(=O)n(CC3CCCO3)c(=O)n(CC(=O)Nc3ccc(F)cc3F)c2cc1OC (configuration not stated) | · | 8.1 | -0.3 | -2.0 | · | 3.5
[O-]/N=C1/C(=[OH+])Nc2ccccc21.[O-]Nc1c([O+]=[Cu])[nH]c2ccccc12 | · | · | · | 9.8 | · | ·
CC(C)CC(=O)Nc1cc2nn(-c3ccccc3)nc2cc1Cl | -38.5 | 53.0* | -3.7 | 15.1 | -0.3 | -15.0
O=C(CSc1cn(CCNC(=O)c2cccs2)c2ccccc12)NCC1CCCO1 (configuration not stated) | · | 32.7* | -1.1 | -5.6 | · | 4.7
SMILES | S1P2 blocker | Candida biofilm | GALR2 agonist | Smad3 FoxH1 inh | S1P2 agonist | GALR2 antag
COc1ccc(S(=O)(=O)N(C)c2ccc(C(=O)NCCC(C)C)cc2)cc1 | -2.4 | 0.9 | -1.5 | 68.8* | -3.6 | -2.2
C=C(C)c1ccc(C(C)(C)NC(=O)N2CCN(C)CC2)cc1 | -29.4 | 0.9 | 0.2 | 70.6* | -1.3 | 2.4
O=C(c1cc(NC(=O)C23CC4CC(CC(C4)C2)C3)cc(NC(=O)C23CC4CC(CC(C4)C2)C3)c1)N1CCCCC1 | 73.9* | · | -1.7 | 14.8 | -10.7 | 12.9
CSc1nnnc2ccccc12 | · | · | · | 4.4 | · | ·
CCOC(=O)c1ccc(NC2=CC(=O)C(=O)c3ccccc32)cc1 | -10.5 | 10.0 | -2.2 | 77.5* | -6.8 | 7.5
O=C(C(Sc1ccccc1)c1ccccc1)N1CCOCC1 (configuration not stated) | · | · | -0.9 | · | · | 5.5
Cc1cccc(-n2c(N)c(-c3nc4ccccc4n3C)c3nc4ccccc4nc32)c1 | · | · | 0.4 | · | · | 10.6
